Source: PubChem BioAssay (National Center for Advancing Translational Sciences (NCATS))
D3 ag: qHTS of D3 Dopamine Receptor Agonist: qHTS; D(3) dopamine receptor (Homo sapiens), P35462; D3R DiscoveRx beta-arrestin cells, luminescence, 90 min; max activation, %; 410,000 tested, 0.58% active; in the data active means max activation above about 30%
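Agonist mode: compounds and dopamine controls were applied to plated cells for 90 min at 37 degrees C after an overnight attachment at 1500 cells/well. Luminescent read-out followed 30 - 60 minutes at room temperature with DiscoveRx detection reagent.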
CBFb-RUNX1 inh: qHTS Assay for Compounds Blocking the Interaction Between CBF-beta and RUNX1 for the Treatment of Acute Myeloid Leukemia. AlphaScreen CBFb-His/RUNX1-biotin binding, biochemical. Potency, µM (highest dose often 59.8 µM), most hits filed as inhibitors. 230,000 tested, under 10 active
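Inhibition was taken as any reduction in AlphaScreen signal from the CBF-beta–RUNX1 pair (His and biotin tags, 30 nM each), measured after compound (15 min) and bead (90 min) incubations at room temperature.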
MBNL1-CUG inh: qHTS Assay for Inhibitors of MBNL1-poly(CUG) RNA binding. 280,000 tested, 0.036% active. AID 2675, 2010. Potency, µM (doses to about 57.5 µM), most hits filed as inhibitors. TR-FRET MBNL1-His/biotin-(CUG)12 binding, 665/545 ratio; active means well fitted inhibition curve with a large enough effect in the signal ratio, with a control signal flat, not every such curve was filed as active; inconclusive means small, poorly fitted or top-dose-only effect, or effect the other way, or a change in a side signal; inactive means no such curve, though single readings can be large or run the other way; the % refers to the signal ratio
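Compounds (final 92 nM to 58 uM) are added to His-tagged MBNL1 and biotin-(CUG)12, then terbium anti-His antibody and streptavidin-XL665 (5 nM final). After 60 min at room temperature, the 665/545 nm ratio is read.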
PTHR1 ag: qHTS for PTHR1 Agonists: Primary Screen. HEK293 GP2 PTHR1 cells, GloSensor cAMP luminescence, 1 h. Potency, µM (titrated, usually from 115 µM), actives largely listed as activators. 410,000 tested, 0.075% active. AID 743266, 2014; further: nearly all actives have a fitted effect of over 55% in size
Target sequence (Q03431 whole entry, looked up): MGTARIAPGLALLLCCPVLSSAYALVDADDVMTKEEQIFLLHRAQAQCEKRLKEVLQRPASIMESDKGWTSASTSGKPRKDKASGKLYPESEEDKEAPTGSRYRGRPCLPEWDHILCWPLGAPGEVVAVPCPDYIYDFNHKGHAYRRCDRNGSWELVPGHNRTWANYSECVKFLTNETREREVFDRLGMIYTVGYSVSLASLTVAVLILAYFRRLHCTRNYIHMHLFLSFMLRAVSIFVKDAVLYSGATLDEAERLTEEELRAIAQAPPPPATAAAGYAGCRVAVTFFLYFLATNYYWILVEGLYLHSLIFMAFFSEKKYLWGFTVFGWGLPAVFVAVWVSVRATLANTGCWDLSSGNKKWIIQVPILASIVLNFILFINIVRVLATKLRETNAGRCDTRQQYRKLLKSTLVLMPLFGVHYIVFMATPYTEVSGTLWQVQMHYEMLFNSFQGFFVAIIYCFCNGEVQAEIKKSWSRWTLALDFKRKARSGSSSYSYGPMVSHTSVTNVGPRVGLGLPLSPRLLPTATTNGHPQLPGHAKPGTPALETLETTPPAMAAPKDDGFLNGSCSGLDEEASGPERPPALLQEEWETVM
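HEK-293-derived GP2 cells expressing PTHR1 and a GloSensor cAMP reporter, 3,000/well, plated overnight, given luciferin plus IBMX (each 0.5 mM as added) for 1 h at 37 °C, then compound for 1 h at 37 °C. Luminescence was read after 15 min at room temperature.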
DRD3 antagonist: qHTS of D3 Dopamine Receptor Antagonist: qHTS; D(3) dopamine receptor (Homo sapiens), P35462; D3R cells, DiscoveRx beta-arrestin luminescence, antagonist mode; active compounds read low; max response, negative = inhibition, %; 360,000 tested, 2.5% active; in the data active means max response below about -50%; inconclusive means no clear call, values can overlap the other calls
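Cells plated overnight at 1500 cells/well, then exposed to library compounds with dopamine controls for 90 minutes at 37 degrees C. DiscoveRx reagent added for 30–60 minutes at room temperature; luminescence read, quantitative HTS format.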
a7 integrin act: qHTS for Activators of Integrin-Mediated Alleviation for Muscular Dystrophy | 350,000 tested, 0.064% active | alpha7betagal myoblasts, beta-gal FDG fluorescence, 48 h | Potency, µM (top dose mostly 38.3 µM), most hits filed as activators | AID 624291, 2012; further: nearly all actives have a fitted effect of over 60% in size
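alpha7betagal+/- myoblasts (passage 13, 250/well) treated 48 h at 37C with compounds at 1:260 dilution of DMSO stock. Lysed, then beta-galactosidase activity read as FDG fluorescence (ex 480/em 540) after 30 min, with pre-read for autofluorescence.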
A number is an active result; 0 = inactive; ? = inconclusive; - = no result given. Compounds with a hit are over-represented: about 2.8% of the library has one in this group of screens. Unless noted, the call rests on the fitted dose curve; in most records, active means well fitted curve in the direction sought with a large enough effect; inconclusive means small, poorly fitted or top-dose-only effect, or another doubt; inactive means no such curve, though single readings can be large; an effect the other way counts as inactive or inconclusive.

SMILES	D3 ag	CBFb-RUNX1 inh	MBNL1-CUG inh	PTHR1 ag	DRD3 antagonist	a7 integrin act
O=C(NCCCN1CCC(Cc2ccccc2)CC1)C1CCC(=O)N1C1CCCC1 (stereo not drawn)	0	0	0	0	-118	0
O=C(c1ccccc1)C1CC1c1ccccc1 (stereo not drawn)	0	-	-	0	0	0
OC(CNC1CCCCC1)CON=C1CCSc2c(Cl)cccc21 (stereo not drawn)	0	-	-	0	-66	0
CCSc1nc2sc3c(c2c(=O)[nH]1)CCc1ccccc1-3	0	0	0	0	0	0
S=C(Nc1ccccc1)NC1CCN(Cc2ccccc2)CC1	0	0	0	0	-77	0
O=C(NN=C(c1ccccc1)c1ccccc1)C(CCl)C1CCCCC1 (stereo not drawn)	0	-	-	0	-51	0
CC1CCN(C(=O)c2[nH]c(C(F)(F)F)nc2-c2ccccc2)CC1	0	-	-	0	-69	-
Cc1ccccc1C(=O)NC1(C(F)(F)F)N=C(c2ccccc2)N(C2CCCCC2)C1=O (stereo not drawn)	0	-	-	0	-	-
O=C1/C(=C/c2cccc(O)c2)SC(=S)N1CC1CCCO1 (stereo not drawn)	0	0	0	0	0	0
CCCCN(CCCC)S(=O)(=O)c1ccc(C(=O)Nc2nnc(COC)o2)cc1	0	0	0	0	-92.7	0
CCc1cc(CNC(=O)c2ccc(OC3CCN(C(C)=O)CC3)c(OC)c2)on1	0	-	0	0	0	?
Cc1cc(CCC(=O)O)c(C)cc1CCC(=O)O	0	0	0	0	-52.0	0
COc1ccc(CN2CCC(C(=O)c3ccc(F)cc3)CC2)cc1	0	-	0	0	-120	0
CN1C(=O)/C(=C/c2cc(C(C)(C)C)c(O)c(C(C)(C)C)c2)NC1=S	0	0	0	0	-58	0
COC(=O)c1cccc(NC(=O)CN2CCN(Cc3ccccc3)CC2)c1	0	0	0	0	-50	0
COC(=O)C1=C(C)OC(N)=C(C#N)C1c1ccccc1 (stereo not drawn)	0	0	0	0	0	0
O=C(O)CCc1nc2cc(C(F)(F)F)ccc2n(Cc2ccccc2)c1=O	0	-	0	0	0	?
O=C(CSc1nc2cc(Cl)ccc2s1)NC1CCCc2ccccc21 (stereo not drawn)	32.6	0	0	0	0	0
CC(C)c1ccc(NS(=O)(=O)c2ccc3[nH]cc(C(=O)N4CCCC4)c(=O)c3c2)cc1	0	-	-	0	-	-
O=C(/C=C/c1ccccc1)Oc1cccc2cccnc12	0	0	-	0	?	0
Cc1ccc([C@H]2C(C(=O)O)=CC[C@@H](c3ccc(C(C)C)cc3)N2S(=O)(=O)c2ccc(C)cc2)cc1	0	-	-	0	-63.8	0
Cc1c(Nc2cc(Cl)c3nonc3c2[N+](=O)[O-])c(=O)n(-c2ccccc2)n1C	0	0	?	0	-101	0
CCn1nc(C)c(Br)c1-c1nc(CS(=O)(=O)c2ccc(F)cc2)no1	0	0	-	0	0	0
Cc1ccc(NC(=O)C2CCCCC2C(=O)O)cc1C (stereo not drawn)	0	0	-	0	0	11µM
Nc1c(CO)nnn1-c1ccccc1	0	0	0	0	-54	0
SMILES	D3 ag	CBFb-RUNX1 inh	MBNL1-CUG inh	PTHR1 ag	DRD3 antagonist	a7 integrin act
COc1ccccc1N1CCN(C2CCCN(S(=O)(=O)c3ccc(C)cc3)C2)CC1 (stereo not drawn)	0	-	0	0	-80.1	0
CCN(CC)CCn1c(NCc2ccc3c(c2)OCO3)nc2ccccc21	0	0	0	0	0	0
CCN(c1ccccc1)S(=O)(=O)c1ccc(Cl)c(NC(=O)CNCc2ccccc2OC)c1	0	-	-	0	-65.7	0
CSCCCN1CCCC(CO)(Cc2ccccc2F)C1 (stereo not drawn)	0	-	0	0	-56	0
C/C(=N\NC(=O)C1CCCN(S(=O)(=O)c2ccccc2)C1)c1ccccn1 (stereo not drawn)	0	0	0	0	-90	0
O=S(=O)(C/C(=C/CO)S(=O)(=O)c1ccccc1)c1ccccc1	0	0	0	0	-59	0
Cn1ncc(Cl)c1C(=O)N1CCN(C(=O)c2ccco2)CC1	0	0	0	0	0	?
COC(=O)[C@@]12C[C@@H](CC(=O)NCc3ccc(OC)c(OC)c3)C(=O)N(Cc3ccc4c(c3)OCO4)C1=CCC(C)(C)C2	0	-	-	0	0	-
C[C@H](O)[C@@H]1C(=O)N2CCc3c([nH]c4ccccc34)[C@@H]2C[C@@H]1N(C)C(=O)c1cc(Cl)cc(Cl)c1	0	-	-	0	0	-
O=C(Nc1cccc2ccccc12)c1ccc([N+](=O)[O-])s1	0	0	?	0	0	0
CCc1nc(-c2ccc(OC)c(OC)c2)cc2cc(OC)c(OC)cc12	36.1	0	0	0	0	0
COc1ccc(N(CC(=O)Nc2c(C)n(C)n(-c3ccccc3)c2=O)S(=O)(=O)c2ccc(C)cc2)cc1OC	0	-	0	0	-111	0
CCCCNc1c(-c2ccc(OC)c(SC(C)CC)c2)nc2ccc(C)cn12 (stereo not drawn)	0	-	-	0	0	0
COc1cc(S(=O)(=O)N2CCOCC2)ccc1NC(=O)COC(=O)c1cc(OC)c(OC)c(OC)c1	0	-	-	0	0	0
CCc1nnc(NS(=O)(=O)c2ccc(NC(=S)Nc3ccc(F)cc3)cc2)s1	0	0	0	0	0	0
NC(=O)CC(NC(=O)Cc1cccc2ccccc12)c1ccc(NCCOc2ccccc2)c([N+](=O)[O-])c1 (stereo not drawn)	0	0	0	0	-80.1	0
CCN(c1ccccc1)S(=O)(=O)c1nnc(NC(=O)CC(C)C)s1	0	-	0	0	-66	0
Cc1c(Cl)cccc1NC(=O)C1CC2CCC1C2 (stereo not drawn)	0	-	-	0	0	0
S=C(c1ccc(Cl)cc1)N1CCN(Cc2ccccc2)CC1	0	0	0	0	-68.9	0
COc1ccc(-n2nc(C(=O)Nc3ccc(C(C)=O)cc3)nc2-c2ccccc2)cc1	0	-	-	0	-	-
CN(C)C(CNC(=O)c1cccc(S(=O)(=O)N2CCN(c3ccc(F)cc3)CC2)c1)c1ccccc1 (stereo not drawn)	0	-	-	0	-81	0
O=C(NN=C1CCCCCCCCCCC1)c1cccc(S(=O)(=O)N2CCOCC2)c1	0	0	0	0	0	0
O=S(=O)(c1ccc(F)cc1)N1CCC(N2CCCCCC2)CC1	0	0	0	0	-50.1	0
CCOc1ccccc1-c1nc(-c2ccc(NC(=O)c3ccc(Br)o3)cc2)no1	57.2	0	0	0	0	0
